SMN2 splice enh: qHTS Assay for Enhancers of SMN2 Splice Variant Expression; HEK293 SMN2-luciferase splicing reporter, luminescence, 30-36 h; hit rate 2.8% among 210,000; Potency, µM (series often up to 46.1 µM), hits mostly activators; further: nearly all actives have a fitted effect of over 55% in size
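HEK293 cells carry an SMN2 […]–luciferase reporter in which exon 7 inclusion puts luciferase in frame. Cells were plated 10-12 h before compound addition, then incubated 30-36 h at 37C. ONE-Glo luminescence was read; sodium butyrate at 4.5 mM final served as control.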
NPC1 promoter act: qHTS Assay for NPC1 Promoter Activators | Huh7 NPC1 promoter luciferase reporter, 24 h | Potency, µM (top dose mostly 9.22 µM), hits mostly activators | hit rate 2.4% among 320,000 | AID 485313, 2010; further: nearly all actives have a fitted effect of over 60% in size
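Stably transfected Huh7 (NPC1 promoter→luciferase), 1500 cells/well in Opti-MEM + 10% FBS, 2 h settle, then compound 24 h at 37 °C. Luminescence after 10 min with Amplite reagent.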
KinaseGlo FLuc: Counterscreen for Luciferase (Kinase-Glo TM) Inhibition. AID 1379, 2008. Potency, µM (titrated, usually from 38.3 µM), usual class: inhibitors. hit rate 0.28% among 200,000. Kinase-Glo luciferase, ATP luminescence, 8 min. Luciferin 4-monooxygenase (Photuris pensylvanica), Q27757; further: nearly all actives have a fitted effect of over 60% in size
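Kinase-Glo luciferase light output from ATP and luciferin was measured with 10 uM ATP, within the enzyme's linear range. Buffer: 50 mM imidazole pH 7.2, 50 mM KCl, 7 mM MgCl2, 0.01% Tween 20, 0.05% BSA; luminescence read after 8 min at ambient temperature.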
Rab9 prom act: qHTS Assay for Rab9 Promoter Activators | Huh7 Rab9 promoter-luciferase reporter, luminescence, 24 h | Potency, µM (series often up to 9.22 µM), actives largely listed as activators | hit rate 2.8% among 320,000; further: nearly all actives have a fitted effect of over 60% in size
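Cells were plated at 1500 per well in reduced-serum medium with 10% FBS and left 2 h. Compound in DMSO was then added for 24 h at 37 °C. Reporter signal was read by luminescence after 10 min with luciferase detection reagent.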
FLuc counter: qHTS profiling assay for firefly luciferase inhibitor/activator using purifed enzyme and Km concentrations of substrates (counterscreen for miR-21 project) | Potency, µM (top dose mostly 57.5 µM), hits mostly inhibitors | purified FLuc, Km substrates, luminescence inhibition | AID 588342, 2011 | hit rate 6.9% among 360,000; further: nearly all actives have a fitted effect of over 55% in size
Target sequence (P08659 whole entry, looked up): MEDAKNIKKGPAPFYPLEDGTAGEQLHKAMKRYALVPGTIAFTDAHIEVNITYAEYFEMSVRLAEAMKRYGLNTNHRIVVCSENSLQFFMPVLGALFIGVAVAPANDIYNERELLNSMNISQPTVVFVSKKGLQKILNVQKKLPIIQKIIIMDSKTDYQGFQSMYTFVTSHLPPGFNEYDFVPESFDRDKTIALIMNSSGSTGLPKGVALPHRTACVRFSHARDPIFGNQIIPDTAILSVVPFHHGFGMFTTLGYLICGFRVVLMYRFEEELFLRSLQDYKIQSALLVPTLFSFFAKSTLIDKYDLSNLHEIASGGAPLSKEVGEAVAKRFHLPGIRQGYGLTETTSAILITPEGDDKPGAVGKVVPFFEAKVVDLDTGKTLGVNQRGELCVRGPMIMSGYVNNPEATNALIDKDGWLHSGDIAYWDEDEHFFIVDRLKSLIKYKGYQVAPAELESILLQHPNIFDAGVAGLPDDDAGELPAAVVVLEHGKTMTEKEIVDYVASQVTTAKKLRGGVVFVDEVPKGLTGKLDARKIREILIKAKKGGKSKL
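Biochemical qHTS of compounds, final roughly 60 µM downward over six points, against 10 nM purified firefly luciferase using Km concentrations of substrates (10 uM D-luciferin, 10 uM ATP) in Tris acetate pH 7.5 buffer; luminescence output.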
ELG1 genotox: qHTS screen for small molecules that induce genotoxicity in human embryonic kidney (HEK293T) cells expressing luciferase-tagged ELG1 | HEK293T ELG1-luciferase reporter, luminescence, 16 h | hit rate 1.3% among 330,000 | AID 504466, 2011 | Potency, µM (doses to about 46 µM), actives largely listed as activators; further: nearly all actives have a fitted effect of over 60% in size
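After overnight (16 hr) compound treatment at 37 °C, ELG1-luciferase HEK293T cells were lysed with ONE-Glo; luminescence quantified 30 min later at room temperature.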
Large screens that a line does not name were inactive. A selection: hits, their analogues and other compounds. The true share with any hit is near 7.5%. The call rests on the fitted dose curve; in most records, active means well fitted curve in the direction sought with a large enough effect; inconclusive means small, poorly fitted or top-dose-only effect, or another doubt; inactive means no such curve, though single readings can be large; an effect the other way counts as inactive or inconclusive.

Cc1[nH]n(-c2ccc(Br)cc2)c(=O)c1/C=N/NC(=O)c1ccccc1	FLuc counter 2.13µM, ELG1 genotox inconclusive (no result: SMN2 splice enh, KinaseGlo FLuc)
CCOc1cc(/C=C2\COc3ccccc3C2=O)ccc1OCC(=O)N(C)C	none (no result: SMN2 splice enh, KinaseGlo FLuc)
Cc1ccc(OCC(=O)N2CCCCCC2)c(C)c1	SMN2 splice enh 7.1µM, ELG1 genotox inconclusive
COc1ccc(C(=O)O/N=C(\N)c2ccccc2)c(OC)c1	SMN2 splice enh 3.16µM, NPC1 promoter act 3.16µM, KinaseGlo FLuc inconclusive, Rab9 prom act inconclusive, FLuc counter 1.69µM, ELG1 genotox inconclusive
CCOC(=O)Cc1csc(NC(=O)c2sc3nc4c(C)cc(C)cc4cc3c2N)n1	SMN2 splice enh 22.4µM, FLuc counter inconclusive, ELG1 genotox inconclusive
O=C(Nc1cnc2sccn2c1=O)c1ccc(Cl)cc1Cl	SMN2 splice enh 8.91µM, NPC1 promoter act 0.447µM, Rab9 prom act 1µM, FLuc counter 2.13µM, ELG1 genotox 2.59µM
COc1ccc(C(=O)O/N=C(\N)c2ccc(OC)c(OC)c2)cc1	Rab9 prom act inconclusive, FLuc counter 7.57µM, ELG1 genotox inconclusive (no result: SMN2 splice enh, KinaseGlo FLuc)
COc1cccc(Nc2nc(N)nc(-c3oc4ccccc4c3C)n2)c1	SMN2 splice enh inconclusive, FLuc counter 19µM
CCN(c1ccccc1)c1ncnc2c1cnn2-c1ccccc1	NPC1 promoter act inconclusive, Rab9 prom act inconclusive, FLuc counter 19µM, ELG1 genotox 20.6µM
c1ccc2c(N3CCNCC3)nc(-c3ccc4c(c3)OCO4)nc2c1	none (no result: NPC1 promoter act, Rab9 prom act, FLuc counter, ELG1 genotox)
CCc1cc2c(=O)c(-c3nc(C)cs3)coc2cc1OC(C)C(=O)NCCO (stereo not drawn)	FLuc counter 11µM
COc1ccc(N2CCN(C(CNC(=O)C(=O)NCc3ccc(F)cc3)c3cccnc3)CC2)cc1 (stereo not drawn)	none (no result: SMN2 splice enh, NPC1 promoter act, KinaseGlo FLuc, Rab9 prom act, ELG1 genotox)
CCOC(=O)Cc1csc(SCn2nnc3ccccc3c2=O)n1	none
COc1ccc(C(=O)NCCSc2c[nH]c3ccccc23)cc1OC	none (no result: NPC1 promoter act, KinaseGlo FLuc, Rab9 prom act, ELG1 genotox)
C/C(=N\NC(=O)c1ccco1)c1ccc(NC(=O)c2ccccc2)cc1	SMN2 splice enh inconclusive, NPC1 promoter act inconclusive, Rab9 prom act inconclusive, FLuc counter inconclusive
COc1ccc(C2C(C(C)=O)=C(O)C(=O)N2c2nccs2)cc1OC (stereo not drawn)	none
CCn1cc([N+](=O)[O-])c(C(=O)Nc2nc3ccc(OC)cc3s2)n1	NPC1 promoter act 0.4µM, Rab9 prom act 0.32µM, FLuc counter 24µM
c1ccc2[nH]c(CSc3nc4ccccc4s3)nc2c1	FLuc counter 15µM
COC(=O)c1nc2n(n1)C(c1cccc(Cl)c1)C(C(=O)Nc1ccccc1OC)=C(C)N2 (stereo not drawn)	none (no result: NPC1 promoter act, KinaseGlo FLuc, Rab9 prom act, ELG1 genotox)
Cc1ccc2oc(=O)c(/C=C(\O)C(C)(C)C)nc2c1	none
CC[C@]12c3[nH]c4ccc(Cl)cc4c3CCN1C(=O)[C@@H](CC(=O)NCc1ccc(OC)c(OC)c1)C[C@@H]2C(=O)N1CCN(C(=O)c2ccco2)CC1	none (no result: SMN2 splice enh, NPC1 promoter act, KinaseGlo FLuc, Rab9 prom act, FLuc counter)
COc1ccc(-n2nc(C(=O)Nc3nc4ccc(OC)cc4s3)c3ccccc3c2=O)c(OC)c1	none
COc1ccc(N(CC(=O)NCCc2ccccc2)S(=O)(=O)c2ccc(OC)c(OC)c2)cc1	none (no result: NPC1 promoter act, KinaseGlo FLuc, Rab9 prom act, ELG1 genotox)
COc1ccc(C(=O)c2c(N)c(C(=O)Nc3cccc(OC)c3)c3ccccn23)cc1	none (no result: NPC1 promoter act, KinaseGlo FLuc, Rab9 prom act, ELG1 genotox)
O=C(Nc1nnc(SCC(=O)N2CCCCC2)s1)c1ccccc1F	FLuc counter 24µM (no result: SMN2 splice enh, KinaseGlo FLuc)
CCOC(=O)COc1ccc([N+](=O)[O-])cc1-c1ccnc2cc(-c3ccc(C)cc3)nn12	none (no result: NPC1 promoter act, KinaseGlo FLuc, Rab9 prom act, ELG1 genotox)
COc1ccc(C(=O)CN2CCN(S(=O)(=O)c3ccc(C(C)C)cc3)CC2)cc1	none (no result: SMN2 splice enh, NPC1 promoter act, KinaseGlo FLuc, Rab9 prom act, ELG1 genotox)
O=C1CCCC(O)=C1C=Nc1ccc(O)cc1	none
Cn1c(SCC2CCCO2)nnc1-c1ccncc1 (stereo not drawn)	none
CCc1ccc(/C=C2/C(=O)NC(=O)N2C(C)=O)cc1	FLuc counter 8.49µM (no result: SMN2 splice enh, KinaseGlo FLuc)
COc1ccc(-n2nc([N+](=O)[O-])c(=NCCc3cccc(C)c3)n2O)cc1	NPC1 promoter act inconclusive, Rab9 prom act 2.24µM (no result: SMN2 splice enh, KinaseGlo FLuc)
O=C(O)c1cccc(-n2cccc2/C=C2/NC(=O)N(c3ccc(Cl)cc3)C2=O)c1	FLuc counter 26.9µM
CCn1c(C)nc2c(C)[n+](CC(=O)c3ccc(Br)cc3)ccc21	NPC1 promoter act 1.1µM, Rab9 prom act 1µM, FLuc counter inconclusive, ELG1 genotox 1.8µM
CCC(=O)Nc1ccc(Br)cn1	none (no result: SMN2 splice enh)

High-throughput results from PubChem.
